# A number with no mark means an inactive call. Calls of active or inactive are those of the source. Calls come from the whole dose curve; as a rule, active = well fitted curve in the direction sought with a large enough effect in the repeat runs; inconclusive = weak or mixed curves; inactive = flat fitted curve, though single readings scatter.
# Assay: qHTS assay to test for compound auto fluorescence at 460 nm (blue) in HepG2 cells (AID 720687)
# Details: autofluorescence 405/460 nm, 1 h; series mostly up to 91.3 µM
# Text: U.S. Tox21 Program National Center for Advancing Translational Sciences [NCATS] NIH Chemical Genomics Center [NCGC] U.S. Environmental Protection Agency [EPA] National Institutes of Environmental Health Sciences [NIEHS] National Toxicology Program [NTP] U.S. Food and Drug Administration [FDA] Tox21 Assay Overview: Compound auto fluorescence often interferes with screening of the compound library against various biological targets and signaling pathways. Some of these compounds may have fluorophoric properties. Such properties may interfere with the assay outputs resulting in false positives and/or negatives. To decrease such complications and ensure the compound activities are relevant in terms of biological response, the Tox21 10K compound library was screened for auto fluorescence. From the fluorophores used as reporter signals in our screening assays, the auto fluorescence equivalencies of compounds against three fluorophores have been evaluated: Triamterene, Fluorescein and Rose Bengal sodium for blue, green and red fluorescence, respectively. The fluorescence intensities were measured using Excitation/Emission wavelengths at 405/460nm, 485/535nm and 540/590nm for blue, green and red labels, respectively. This assay includes the blue fluorescence data.
# Tox21 Assay Protocol Summary: 2,000 HepG2 cells in 5 uL of culture medium (MEM containing 10% FBS) per well were dispensed into black wall/clear bottom 1536-well plates using a Multidrop Combi Dispenser (ThermoFisher Scientific, Waltham, MA). The assay plates were incubated overnight at 37 C to allow cell attachment to the well bottom, followed by the transfer of 23 nL compound or DMSO vehicle by a pintool work station (Kalypsys , San Diego, CA). After the assay plates were incubated for 1 hr at 37 C and 5% CO2, fluorescence intensities in the assay plates were measured by an Envision (PerkinElmer, Shelton, CT) plate reader using three labels for measuring blue, green and red fluorescence at […] 460, 535 and 590 nm respectively.
# % is set by controls: 0 for no effect and ±100 for the full control effect.
Structure (SMILES),outcome,"fluorescence, % of fluorescent control"
O=C1c2ccccc2C(=O)C1C(=O)C(c1ccccc1)c1ccccc1,inactive,
CNP(=O)(OC)Oc1ccc(C(C)(C)C)cc1Cl (stereo not given),inactive,
CCOS(C)(=O)=O,inactive,
C=CCCl,inactive,
CCCCCCCCCC(=O)O[C@H]1CC[C@H]2[C@@H]3CCC4=CC(=O)CC[C@@H]4[C@H]3CC[C@]12C,inactive,
COc1cc(CC(C)N)cc2c1OCO2 (stereo not given),inactive,
O=C(Nc1ccccc1)Nc1ccnc(Cl)c1,inactive,
CCOP(=S)(OCC)Oc1cc(Cl)c(Br)cc1Cl,inactive,
Clc1cc(Cl)c(Cl)c(Cl)c1,inactive,
II,inactive,
CC(=O)C(C)(C)C,inactive,
CC(C)(OO)c1ccccc1,inactive,
CCOC(=O)[C@]1(c2ccccc2)Oc2ccccc2[C@@H]1N,inactive,
Cc1ccc2ccccc2c1,inactive,
O=S1(=O)OC(c2cc(Br)c(O)c(Br)c2)(c2cc(Br)c(O)c(Br)c2)c2ccccc21,inactive,
CCOC(=O)COc1cc(-c2nn(C)c(OC(F)F)c2Cl)c(F)cc1Cl,inactive,
COCCOCCO,inactive,
CS/C(C)=N/OC(=O)N(C)SN(C)C(=O)O/N=C(\C)SC,inactive,
COc1cc(Cl)c(OC)cc1Cl,inactive,
N#Cc1cc(I)c(O)c(I)c1,inactive,

Structure (SMILES),outcome,"fluorescence, % of fluorescent control"
COP(=S)(OC)Oc1ccc([N+](=O)[O-])cc1Cl,inactive,
CC(Cl)Cl,inactive,
CCCCN=C=O,inactive,
CCC(COC(=O)c1cc(OC)c(OC)c(OC)c1)(c1ccccc1)N(C)C (stereo not given),inactive,
COc1ccc(-c2ccccc2)cc1NNC(=O)OC(C)C,inactive,
Clc1ccc(C(OCCN2CCCCC2)c2ccccc2)cc1 (stereo not given),,0.1% [at 18.6 µM]
c1ccc(CN2CCNCC2)cc1,inactive,
CN(N=O)c1ccc([N+](=O)[O-])cc1,inactive,
CCCCc1c(C)nc(NCC)nc1OS(=O)(=O)N(C)C,inactive,
O=C(NC(=O)c1c(F)cccc1F)Nc1cc(Cl)c(Oc2ncc(C(F)(F)F)cc2Cl)c(Cl)c1,inactive,
N#CCC#N,inactive,
COCC(C)N(C(=O)CCl)c1c(C)csc1C (stereo not given),inactive,
CCCCN(N=O)C(=N)N[N+](=O)[O-],inactive,
CN1[C@@H]2CC[C@H]1CC(OC(=O)c1cc(Cl)cc(Cl)c1)C2 (stereo not given in full),inactive,
Clc1cccc(SC2CCNCC2)n1,inactive,
C[C@@H]1CC[C@H]2[C@@H](C)C(=O)O[C@@H]3O[C@@]4(C)CC[C@@H]1[C@]32OO4,inactive,
Brc1ccc(Oc2ccccc2)cc1,inactive,
C=CC(=O)OC(C)(C)C,inactive,
Clc1cc(C(Cl)(Cl)Cl)cnc1Cl,inactive,
COC(N)=O,inactive,
